This note sets out measurements from PubChem BioAssay.

A short description of assay [1]: antimalarial activity against Dd2 strain (AID 2302;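 active = growth inhibition above 50% at the single 2 µM test dose, taken to imply half-maximal potency below 2 µM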;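 also: 0% = DMSO untreated growth and 100% = chloroquine plus artemisinin killed control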). The settings on record: P. falciparum Dd2 in RBCs, LDH growth readout, 72 h; at 2 µM; stronger effect = higher value.
Assay [2] in a line: human hepatoma cell viability loss – ATP luminescence, cytotoxicity control for P. falciparum antimalarial project, primary screen (AID 2303;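 active = inhibition above 50%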;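 also: 0% = DMSO wells and 100% = digitonin-killed cells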). The settings on record: HepG2 viability, 24-48 h, at 10 µM, stronger effect = higher value.
The target in assay [3] is L-lactate dehydrogenase (Plasmodium falciparum (isolate CDC / Honduras)) (UniProt Q27743). Nature of the assay: PfLDH activity inhibition – cell lysate, 3D7 strain, counter-screen for P. falciparum growth inhibition project (AID 2304).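 Also: 0% = vehicle and 100% = reference inhibitor.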 The settings on record: P. falciparum 3D7 crude extract, LDH APAD/NBT absorbance; at 2 µM; stronger effect = higher value. (In general: A counterscreen serves to expose hits that act by an unwanted route or on another target.)

A short description of assay [4]: inhibition of 3D7 malaria parasite growth – strain 3D7 (AID 2306).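 Also: 0% = DMSO wells and 100% = chloroquine plus artemisinin control wells.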 The settings on record: P. falciparum 3D7 erythrocytic growth, LDH absorbance, 72 h; at 2 µM; stronger effect = higher value.
Assay [5] deals with Calcium-dependent protein kinase 1 (Plasmodium falciparum (isolate 3D7)) (UniProt P62344). Briefly: PfCDPK1 kinase inhibitors, biochemical, TCAMS library (AID 1159585; cut-off not given, nearly all actives have IC50 up to about 0.98 µM;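 also: inhibitors leave more ATP so luminescence rises with inhibition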). The settings on record: recombinant PfCDPK1, Kinase-Glo ATP depletion luminescence. Background: Kinase-Glo reads ATP consumption through a luciferase reaction.
The target in assay [6] is Plasmodium falciparum protein kinase 6 (PK6, PF3D7_1337100) (UniProt Q8IDW1). Nature of the assay: PfPK6 kinase inhibitors, biochemical, TCAMS library (AID 1159586). The settings on record: recombinant PfPK6, Kinase-Glo ATP depletion luminescence.
Assay [7] concerns the target Protein kinase 7 (PK7), Plasmodium falciparum 3D7 (PF3D7_0213400) (UniProt Q7YTF7). Nature of the assay: inhibition of Plasmodium PK7 catalytic activity – biochemical, TCAMS antimalarial set, Kinase-Glo luminescence (AID 1159587). The conditions noted are these: recombinant PfPK7, Kinase-Glo ATP depletion luminescence.
The target in assay [8] is Calcium-dependent protein kinase 4 (Plasmodium falciparum (isolate 3D7)) (UniProt Q8IBS5). Nature of the assay: PfCDPK4 kinase inhibitors, biochemical, TCAMS library (AID 1159588; cut-off not given, nearly all actives have IC50 up to about 0.91 µM). The conditions noted are these: recombinant PfCDPK4, Kinase-Glo ATP depletion luminescence.

A word on the inhibition: it is the relative decrease from the control value, in per cent.

Molecules are shown by their SMILES. Values without a mark were called inactive. For part of these data: Measured potencies and affinities stand elsewhere. Calls of active or inactive are those of the source. Unless noted, no rule for the calls is given here.

Sequence of Calcium-dependent protein kinase 4 (Plasmodium falciparum (isolate 3D7)) (Q8IBS5 whole entry, looked up): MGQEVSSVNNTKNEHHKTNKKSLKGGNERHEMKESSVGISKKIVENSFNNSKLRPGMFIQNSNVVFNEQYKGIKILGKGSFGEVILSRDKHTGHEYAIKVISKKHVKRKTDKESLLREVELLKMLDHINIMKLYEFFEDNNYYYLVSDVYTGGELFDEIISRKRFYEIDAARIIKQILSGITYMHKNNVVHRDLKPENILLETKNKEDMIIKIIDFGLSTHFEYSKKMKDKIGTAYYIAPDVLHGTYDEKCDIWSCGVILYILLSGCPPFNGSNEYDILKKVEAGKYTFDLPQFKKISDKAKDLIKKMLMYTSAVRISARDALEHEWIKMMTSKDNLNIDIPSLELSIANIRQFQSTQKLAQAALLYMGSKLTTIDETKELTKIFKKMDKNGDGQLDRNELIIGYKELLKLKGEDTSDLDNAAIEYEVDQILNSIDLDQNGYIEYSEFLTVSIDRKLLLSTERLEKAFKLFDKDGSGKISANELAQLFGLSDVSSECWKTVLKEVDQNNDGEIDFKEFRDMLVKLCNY
Sequence of Calcium-dependent protein kinase 1 (Plasmodium falciparum (isolate 3D7)) (P62344 whole entry, looked up): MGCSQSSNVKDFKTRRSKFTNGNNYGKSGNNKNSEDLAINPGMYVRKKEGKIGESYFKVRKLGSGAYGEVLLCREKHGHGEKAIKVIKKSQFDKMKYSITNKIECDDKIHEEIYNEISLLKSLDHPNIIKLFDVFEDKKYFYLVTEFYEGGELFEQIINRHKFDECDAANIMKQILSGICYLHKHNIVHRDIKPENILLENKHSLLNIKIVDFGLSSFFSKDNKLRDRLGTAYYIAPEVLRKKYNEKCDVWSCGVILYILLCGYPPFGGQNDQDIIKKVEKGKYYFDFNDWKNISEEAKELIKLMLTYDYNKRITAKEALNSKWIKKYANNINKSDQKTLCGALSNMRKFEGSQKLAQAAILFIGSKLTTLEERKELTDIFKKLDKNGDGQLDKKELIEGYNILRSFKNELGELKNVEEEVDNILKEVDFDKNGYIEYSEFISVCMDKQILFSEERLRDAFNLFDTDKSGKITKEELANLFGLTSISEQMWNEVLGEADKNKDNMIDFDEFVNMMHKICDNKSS
Sequence of Plasmodium falciparum protein kinase 6 (PK6, PF3D7_1337100) (Q8IDW1 1-305): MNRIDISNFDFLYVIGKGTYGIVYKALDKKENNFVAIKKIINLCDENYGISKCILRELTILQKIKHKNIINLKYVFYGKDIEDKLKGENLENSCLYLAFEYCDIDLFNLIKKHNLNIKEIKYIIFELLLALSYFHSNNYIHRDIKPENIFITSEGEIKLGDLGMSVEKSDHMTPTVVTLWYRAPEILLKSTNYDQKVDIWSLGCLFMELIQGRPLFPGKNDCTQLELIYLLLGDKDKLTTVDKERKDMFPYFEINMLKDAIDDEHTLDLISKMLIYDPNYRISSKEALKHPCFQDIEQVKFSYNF
Sequence of L-lactate dehydrogenase (Plasmodium falciparum (isolate CDC / Honduras)) (Q27743 whole entry, looked up): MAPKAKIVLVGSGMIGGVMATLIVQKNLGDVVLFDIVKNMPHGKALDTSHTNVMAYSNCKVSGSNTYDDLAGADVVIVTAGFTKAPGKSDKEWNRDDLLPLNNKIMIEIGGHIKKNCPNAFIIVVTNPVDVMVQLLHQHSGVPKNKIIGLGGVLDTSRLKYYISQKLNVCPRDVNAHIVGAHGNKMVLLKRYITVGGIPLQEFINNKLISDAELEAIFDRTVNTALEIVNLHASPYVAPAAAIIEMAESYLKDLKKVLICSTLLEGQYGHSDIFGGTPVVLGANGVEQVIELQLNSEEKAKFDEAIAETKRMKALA
Sequence of Protein kinase 7 (PK7), Plasmodium falciparum 3D7 (PF3D7_0213400) (Q7YTF7 1-343): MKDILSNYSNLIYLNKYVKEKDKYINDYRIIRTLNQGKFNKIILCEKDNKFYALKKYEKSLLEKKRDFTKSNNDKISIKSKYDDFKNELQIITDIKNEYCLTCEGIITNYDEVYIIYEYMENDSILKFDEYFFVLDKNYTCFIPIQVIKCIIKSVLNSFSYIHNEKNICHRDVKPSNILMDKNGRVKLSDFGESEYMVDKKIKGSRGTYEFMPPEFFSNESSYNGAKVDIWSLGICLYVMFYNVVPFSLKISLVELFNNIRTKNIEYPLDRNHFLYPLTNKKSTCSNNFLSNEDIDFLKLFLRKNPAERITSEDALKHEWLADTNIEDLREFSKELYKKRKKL

Take `COc1ccc2nccc([C@@H](O)CN3CCC(NCc4cnc5c(c4)NC(=O)CS5)CC3)c2c1`: the growth inhibition in assay [1] is 29%; in assay [4], 87% (active). In addition, the inhibition in assay [2] was -15%; in assay [3], 0%. Moreover, the result in assay [5], in assay [6], in assay [7] and in assay [8] was inactive.
Regarding `O=C(Nc1cc(C(F)(F)F)cc(C(F)(F)F)c1)Nc1ccc(Cl)c(Cl)c1`, the growth inhibition was 100% (active) in assay [1] and 101% (active) in assay [4]. Further, the values for the inhibition in assay [2] and in assay [3] were 58% (active) and 0%, respectively. Moreover, the outcome in assay [5], in assay [6], in assay [7] and in assay [8] was inactive.
For the molecule `CC1CCCN(C(=O)C(C)Nc2cc(Cl)ccc2N2CCOCC2)C1` (stereo not given), the growth inhibition in assay [1] is 96% (active); in assay [4], 101% (active). In addition, the inhibition in assay [2] was -1%; in assay [3], -5%. The result in assay [5], in assay [6], in assay [7] and in assay [8] was inactive.
Regarding `CCOc1cccc(C(=O)Nc2nonc2-c2ccc(OC)c(OC)c2)c1`, the results for the growth inhibition in assay [1] and in assay [4] were 95% (active) and 92% (active), respectively. Moreover, the inhibition is 11% in assay [2] and 4% in assay [3]. Also, the outcome in assay [5], in assay [6], in assay [7] and in assay [8] was inactive.
As for `N#Cc1cc(C(=O)Nc2ccccc2)c(N)nc1SCC(=O)NC(c1ccccc1)c1cccs1` (stereo not given), the growth inhibition in assay [1] was 100% (active); in assay [4] it was 98% (active). The values for the inhibition in assay [2] and in assay [3] were 34% and -1%, respectively. Moreover, the result in assay [5], in assay [6], in assay [7] and in assay [8] was inactive.
As to `CNC(=O)c1cc(S(=O)(=O)N2CCN(c3ccccn3)CC2)c(C)s1`, the growth inhibition in assay [1] is 52% (active); in assay [4], 91% (active). Also, the inhibition in assay [2] is -2%; in assay [3], -1%. In addition, the result in assay [5], in assay [6], in assay [7] and in assay [8] was inactive.
Consider `O=C(Nc1ccc(Cl)cc1)Nc1ccc(-c2cccc(-c3nc4ccc(F)cc4[nH]3)c2)cc1`, for which the values for the growth inhibition in assay [1] and in assay [4] were 96% (active) and 101% (active), respectively. Besides, the inhibition in assay [2] is 74% (active); in assay [3], -1%. Moreover, the outcome in assay [5], in assay [6], in assay [7] and in assay [8] was inactive.
Take `NCC(=O)NC12CC3CC(CC(C3)C1)C2`: the results for the growth inhibition in assay [1] and in assay [4] were -4% and 87% (active), respectively. The inhibition was 15% in assay [2] and -2% in assay [3]. Further, the outcome in assay [5], in assay [6], in assay [7] and in assay [8] was inactive.
As for `O=C(C=Cc1cccc(F)c1)NC1CCC(CCN2CCc3ccc(-c4cnccn4)cc3CC2)CC1` (stereo not given), the growth inhibition in assay [1] is 67% (active); in assay [4], 100% (active). The inhibition in assay [2] was 51% (active); in assay [3], -1%. Further, the result in assay [5], in assay [6], in assay [7] and in assay [8] was inactive.
For the molecule `CCCNC(=O)c1cncc(-c2ccc(CNC(CC)c3ccccc3)cc2)c1` (stereo not given), the growth inhibition in assay [1] is 1%; in assay [4], 92% (active). The inhibition in assay [2] was 20%; in assay [3], 0%. The outcome in assay [5], in assay [6], in assay [7] and in assay [8] was inactive.
Consider `Fc1ccc(Nc2n[nH]c(CNC3CCN(Cc4ccc(Cl)c(Cl)c4)CC3)n2)cc1`, for which the growth inhibition in assay [1] was 36%; in assay [4] it was 101% (active). In addition, the values for the inhibition in assay [2] and in assay [3] were 18% and 5%, respectively. Moreover, the outcome in assay [5], in assay [6], in assay [7] and in assay [8] was inactive.
On to `CC(=O)Nc1ccc(C(=O)Nc2cccc(-c3ccc(-c4nc5ccc(F)cc5[nH]4)s3)c2)cn1`, for which the growth inhibition in assay [1] was 97% (active); in assay [4], 101% (active). In addition, the inhibition in assay [2] is 33%; in assay [3], 3%. The result in assay [5], in assay [6], in assay [7] and in assay [8] was inactive.
On to `CCCCCN1C(=O)N(c2ccc(Cl)c(Cl)c2)C(N(O)C(=O)Nc2ccc(Cl)c(Cl)c2)C1(C)C` (stereo not given), for which the growth inhibition in assay [1] is 99% (active); in assay [4] it was 94% (active). In addition, the inhibition in assay [2] is -2%; in assay [3], 6%. The result in assay [5], in assay [6], in assay [7] and in assay [8] was inactive.
As for `Cc1ccnc(NC(c2ccc(Cl)c([N+](=O)[O-])c2)c2ccc3cccnc3c2O)c1` (stereo not given), the growth inhibition was 57% (active) in assay [1] and 89% (active) in assay [4]. For the same molecule, the inhibition in assay [2] is 47%; in assay [3], 6%. Moreover, the outcome in assay [5], in assay [6], in assay [7] and in assay [8] was inactive.
For the molecule `CCOC(=O)c1ccc(NC(=O)Nc2cccc(-c3cccc(-c4nc5ccc(F)cc5[nH]4)c3)c2)cc1`, the growth inhibition in assay [1] is 100% (active); in assay [4], 101% (active). The inhibition in assay [2] was 85% (active); in assay [3] it was 6%. For the same molecule, the result in assay [5], in assay [6], in assay [7] and in assay [8] was inactive.
Consider `CC1(C)N=C(N)N=C(N)N1c1ccc(Oc2ccccc2)cc1`, for which the growth inhibition in assay [1] was 3%; in assay [4], 98% (active). For the same molecule, the inhibition in assay [2] is 13%; in assay [3] it was -6%. Besides, the outcome in assay [5], in assay [6], in assay [7] and in assay [8] was inactive.
As to `CCCN1CCN(CC(O)CNC(=O)Nc2ccc(Cl)cc2)CC1` (stereo not given), the growth inhibition in assay [1] and in assay [4] was 100% (active) in each case. Moreover, the results for the inhibition in assay [2] and in assay [3] were 6% and -3%, respectively. The outcome in assay [5], in assay [6], in assay [7] and in assay [8] was inactive.
On to `CCCc1cc2c3c(N)nc(N)nc3ccc2n1CC`, for which the growth inhibition in assay [1] is 6%; in assay [4], 96% (active). In assay [3], the inhibition is -1%. The outcome in assay [5], in assay [6], in assay [7] and in assay [8] was inactive.
For the molecule `Nc1ncc(-c2ccc(F)c(Cl)c2)c(N)n1`, the growth inhibition in assay [1] was -2%; in assay [4] it was 83% (active). For the same molecule, in assay [3], the inhibition is 5%. Moreover, the outcome in assay [5], in assay [6], in assay [7] and in assay [8] was inactive.
As to `Cc1ccc(NC(=O)Nc2ccccc2F)cc1-c1ccc(C(=O)Nc2ccncc2)cc1`, the growth inhibition in assay [1] is 54% (active); in assay [4], 99% (active). Moreover, the inhibition in assay [2] was 36%; in assay [3], 3%. In addition, the result in assay [5], in assay [6], in assay [7] and in assay [8] was inactive.
As for `Cc1[nH]c(C)c(-c2ccc(Oc3cc(Cl)cc(Cl)c3)cc2)c(=O)c1Br`, the growth inhibition in assay [1] was 97% (active); in assay [4] it was 96% (active). Further, the inhibition in assay [3] is -6%. The result in assay [5], in assay [6], in assay [7] and in assay [8] was inactive.
